Where a name gives a salt, the structure may show the parent alone. ± gives the standard deviation of the averaged measurements.
Columns and labels:
[1] = system: E18 rat cortical neuron-glia co-culture; experiment: fiber score / MBP score (myelination specific beyond OL differentiation) (ratio); higher = more myelination-specific MBP alignment; settings: treatment time: 8 days (DIV5-DIV13)
Outline: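 Papain-dissociated primary E18 rat cortical co-cultures, plated at 20,000 cells/well on poly-d-lysine/laminin 96-well plates, were exposed to library compounds at 1 or 5 µM in myelination medium between DIV5 and DIV13. Following fixation in 4 % paraformaldehyde, cultures were stained for MBP, Olig2 and DAPI, and four 10X fields per well were analysed in duplicate wells. Values are the ratio of fiber score (continuous MBP fiber length per Olig2+ nucleus) to MBP score (thresholded MBP area × intensity per Olig2+ nucleus).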

[2] = system: E18 rat cortical neuron-glia co-culture; experiment: myelination (MBP fiber length per Olig2+ nucleus), % of 1 µM DAPT response (DMSO = 0) (% of DAPT); higher = more myelination, active = 50 or more; settings: treatment time: 8 days (DIV5-DIV13)
Outline: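 Myelination, expressed as continuous straight MBP fiber length per Olig2+ nucleus, was normalised to 0.1 % DMSO as 0 and a 1 µM positive control as 100. The cultures were primary E18 rat cortical co-cultures dissociated with papain and plated at 20,000 cells/well on poly-d-lysine/laminin-coated 96-well plates. They received library compounds at 1 or 5 µM in myelination medium between DIV5 and DIV13. Analysis covered four 10X fields per well in duplicate wells after 4 % paraformaldehyde fixation and immunostaining for MBP and Olig2 with DAPI.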

Compound	fiber score / MBP score ([1]; 1 µM)	fiber score / MBP score ([1]; 5 µM)	myelination ([2]; 1 µM)	myelination ([2]; 5 µM)
N[C@@H](C(=O)N[C@@H]1C(=O)N2C(C(=O)O)=C(Cl)CS[C@H]12)c1ccccc1 [Cefaclor]	0.944	0.875	1.34 (inactive)	-10.6 (inactive)
Clc1ccccc1C(c1ccccc1)(c1ccccc1)n1ccnc1 [Clotrimazole]	0.906	1.15	7.64 (inactive)	-27.1 (inactive)
Nc1cc(N2CCCCC2)nc(N)[n+]1[O-] [Minoxidil]	0.696	0.658	-26.1 (inactive)	-24.5 (inactive)
Nc1ccn([C@@H]2CS[C@H](CO)O2)c(=O)n1 [Lamivudine]	0.832 ± 0.033	0.619 ± 0.073	-7.54 (inactive)	-12.3 (inactive)
CN1CCN(c2nc3cc(C(F)(F)F)ccc3n3cccc23)CC1	0.707	0.682	-2.34 (inactive)	-20.7 (inactive)
Cn1cnc([N+](=O)[O-])c1Sc1ncnc2[nH]cnc12 [Azathioprine]	0.762	0.822	-10.3 (inactive)	-32.9 (inactive)
Nc1ccc2cn[nH]c2c1 [6-Aminoindazole]	0.529	0.815	-12.7 (inactive)	-11.1 (inactive)
O=C1CN2Cc3c(ccc(Cl)c3Cl)N=C2N1 [Anagrelide hydrochloride]	0.9	0.706	-1.07 (inactive)	-10 (inactive)
CC1(C)C[C@@H]1C(=O)N/C(=C\CCCCSC[C@H](N)C(=O)O)C(=O)O [Cilastatin]	0.833	0.756	-11.5 (inactive)	-15.2 (inactive)
O=C(CCCN1CCC(O)(c2ccc(Cl)cc2)CC1)c1ccc(F)cc1 [Haloperidol]	0.526	0.498	-18 (inactive)	-13.9 (inactive)
C[C@H]1C[C@H]2[C@@H]3CCC4=CC(=O)C=C[C@]4(C)[C@@]3(Cl)[C@@H](O)C[C@]2(C)[C@@]1(O)C(=O)CO [Beclomethasone]	0.828 ± 0.36	0.822 ± 0.021	-2.48 (inactive)	-7.92 (inactive)
CC(C)NCC(O)COc1ccc(COCCOC(C)C)cc1 (stereo unspecified) [Bisoprolol]	0.546	0.728	-58.3 (inactive)	-38.2 (inactive)
O=C1CC[C@@H](C(=O)N2CSC[C@H]2C(=O)O)N1 [Pidotimod]	0.869	0.881	-7.34 (inactive)	-4.26 (inactive)
CC(=O)OCC[N+](C)(C)C [Acetylcholine]	0.236	0.34	-17.4 (inactive)	-15.1 (inactive)
O=C(O)c1cc(-c2ccc(F)cc2F)ccc1O [Diflunisal]	0.772	1.08	-4.48 (inactive)	6.86 (inactive)
Cc1ncc([N+](=O)[O-])n1CC(O)CCl (stereo unspecified) [Ornidazole]	0.58	0.686	-14.7 (inactive)	-1.4 (inactive)
CC(=O)S[C@@H]1CC2=CC(=O)CC[C@]2(C)[C@H]2CC[C@@]3(C)[C@@H](CC[C@@]34CCC(=O)O4)[C@H]12 [Spironolactone]	0.765	1.22	-5.5 (inactive)	6.33 (inactive)
COc1cc(N)c(Cl)cc1C(=O)NC1CCN(CCCOc2ccc(F)cc2)CC1OC (stereo unspecified) [Cisapride]	0.935	0.515	-1.62 (inactive)	-10.2 (inactive)
O=C1NC(=O)C(c2ccccc2)(c2ccccc2)N1 [Phenytoin]	0.39	0.762	-17.5 (inactive)	-20.9 (inactive)
CCOC(=O)O[C@]1(C(=O)OCCl)CC[C@H]2[C@@H]3CCC4=CC(=O)C=C[C@]4(C)[C@H]3[C@@H](O)C[C@@]21C [Loteprednol etabonate]	0.604	0.881	-14.2 (inactive)	-1.58 (inactive)
C[C@]12CCC(=O)C=C1CC[C@@H]1[C@@H]2CC[C@@]2(C)[C@H]1CC[C@]2(O)C(=O)CO [Cortodoxone]	0.514	0.781	-16.7 (inactive)	-9 (inactive)
CN1[C@@H]2CC[C@H]1C[C@@H](OC(=O)c1c[nH]c3ccccc13)C2 [Tropisetron]	0.706	0.562	-47.4 (inactive)	-53.9 (inactive)
O=C1[C@H](CC[C@H](O)c2ccc(F)cc2)[C@@H](c2ccc(O)cc2)N1c1ccc(F)cc1 [Ezetimibe]	0.641	0.648	-31.2 (inactive)	-37.1 (inactive)
c1ccc2c(CC3=NCCN3)cccc2c1 [Naphazoline]	1.1	1.06	13.7 (inactive)	14 (inactive)
